Measured values taken from PubChem BioAssay (NCI).
This is part of a sample that, as a whole, favours compounds with a hit. Of some 79,000 tested, about 15% had one in any assay. Activity calls are given as the source filed them. Rule as the data show it: active = growth inhibition above about 70%; inactive = the rest.

Tests used:
[1] = NCI Yeast Anticancer Drug Screen. Data for the rad52 strain (AID 147);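 also: 0% = growth of vehicle-treated control cultures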; settings: S. cerevisiae rad52 mutant growth inhibition, hits give high values
Summary of the method: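 Genetically altered yeast (DNA damage repair defect) treated with compound; inhibition calculated relative to vehicle.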

[2] = NCI Yeast Anticancer Drug Screen. Data for the wt1 strain (AID 149);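 also: 0% = growth of vehicle-treated wt1 cultures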; settings: S. cerevisiae wt1 strain (SPY 50644) growth inhibition, hits give high values
Summary of the method: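 wt1 strain grown with compound or vehicle; inhibition taken from the growth difference.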

[3] = NCI Yeast Anticancer Drug Screen. Data for the rad50EPP+ strain (AID 151);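 also: 0% = growth of vehicle-treated control cultures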; settings: S. cerevisiae rad50 mutant strain, hits give high values
Summary of the method: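 Strain rad50EPP+; compound exposure; % growth inhibition vs vehicle.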

[4] = NCI Yeast Anticancer Drug Screen. Data for the mgt1 strain (AID 153); settings: S. cerevisiae mgt1 mutant growth inhibition, hits give high values
Summary of the method: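 Read-out: yeast growth inhibition vs vehicle control. Strain mgt1, drawn from a panel altered in DNA damage repair or cell cycle control.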

[5] = NCI Yeast Anticancer Drug Screen. Data for the rad50 strain (AID 155);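 also: 0% = growth of vehicle-only cultures of the same strain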; settings: S. cerevisiae rad50 strain growth inhibition, hits give high values
Summary of the method: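 DNA repair mutant yeast, compound exposure, growth read-out; inhibition is taken relative to vehicle.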

[6] = NCI Yeast Anticancer Drug Screen. Data for the rad14 strain (AID 159);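 also: 0% = growth of vehicle-treated control cultures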; settings: S. cerevisiae rad14 strain growth inhibition, hits give high values
Summary of the method: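 DNA repair-defective yeast, compound-exposed; % growth inhibition derived by comparison with vehicle-treated controls.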

[7] = NCI Yeast Anticancer Drug Screen. Data for the sgs1 mgt1 strain (AID 161);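 also: 0% = growth of cultures given vehicle only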; settings: S. cerevisiae sgs1 mgt1 strain, hits give high values
Summary of the method: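 Inhibition of yeast growth, normalised to vehicle-treated controls, is reported for a strain bearing genetic alterations in DNA damage repair.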

[8] = NCI Yeast Anticancer Drug Screen. Data for the CLN2oe strain (AID 163);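 also: 0% = growth of vehicle-only control cultures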; settings: S. cerevisiae CLN2oe strain, hits give high values
Summary of the method: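 Strain altered in cell-cycle control, incubated with compound; growth compared to solvent-treated controls.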

[9] = NCI Yeast Anticancer Drug Screen. Data for the cln2 rad14 strain (AID 165);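 also: 0% = growth equal to vehicle treated cultures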; settings: S. cerevisiae cln2 rad14 strain, hits give high values
Summary of the method: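 The screen exposed genetically defined yeast (cln2 rad14) to test compounds and scored growth inhibition relative to vehicle-treated controls.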

[10] = NCI Yeast Anticancer Drug Screen. Data for the bub3 strain (AID 167); settings: S. cerevisiae bub3 mutant strain, hits give high values
Summary of the method: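 In this screen, a yeast mutant lacking normal mitotic checkpoint function is challenged with compound. Relative growth versus vehicle gives the inhibition value.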

[11] = NCI Yeast Anticancer Drug Screen. Data for the wt2 strain (AID 169);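 also: 0% = growth of vehicle-treated yeast cultures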; settings: S. cerevisiae wt2 strain growth inhibition, hits give high values
Summary of the method: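 Steps: yeast strain treated with compound; growth recorded; inhibition calculated relative to cultures given vehicle alone.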

[12] = NCI Yeast Anticancer Drug Screen. Data for the mlh1 rad18 strain (AID 175); settings: S. cerevisiae mlh1 rad18 strain growth inhibition, hits give high values
Summary of the method: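 Compound-treated yeast growth, normalised to vehicle controls. Strain bears defined DNA repair mutations.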

[13] = NCI Yeast Anticancer Drug Screen. Data for the rad18 strain (AID 177); settings: S. cerevisiae rad18 mutant growth inhibition, hits give high values
Summary of the method: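 Inhibition values reflect reduced yeast growth compared with vehicle-treated controls, using a strain engineered with a DNA damage repair defect.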

[14] = NCI Yeast Anticancer Drug Screen. Data for the mec2-1 strain (AID 157); settings: S. cerevisiae mec2-1 strain, hits give high values
Summary of the method: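 Cells of the genetically defined mec2-1 yeast strain are incubated with test compound. Inhibition of growth is calculated against vehicle-treated controls.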

[15] = NCI Yeast Anticancer Drug Screen. Data for the mlh1 strain (AID 171);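 also: 0% = growth of vehicle-treated control cultures of the same strain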; settings: S. cerevisiae mlh1 strain growth inhibition, hits give high values
Summary of the method: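 Yeast screen: mutant strain plus compound, growth scored against vehicle control wells.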

[16] = NCI Yeast Anticancer Drug Screen. Data for the sgs1 strain (AID 173);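 also: 0% = growth of vehicle-only control cultures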; settings: S. cerevisiae sgs1 mutant, hits give high values
Summary of the method: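 Inhibition of yeast growth served as the measure. The mutant strain was treated with each compound, and growth was normalised to cultures receiving vehicle alone.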

[17] = at 5.0 µM (retest, dose inferred, filed as 0.5)
[18] = at 50.0 µM (retest, dose inferred, filed as 5.0)

Measured: growth inhibition

O=[N+]([O-])c1ccc(C(c2c[nH]c3ccccc23)c2c[nH]c3ccccc23)cc1
active: [1]; at 1.2 µM 82% | [1]; at 3.7 µM 97% | [1]; at 11.0 µM 95% | [1]; at 33.0 µM 90% | [1]; at 100.0 µM 82% | [2]; at 3.7 µM 97% | [2]; at 11.0 µM 96% | [2]; at 33.0 µM 92% | [2]; at 100.0 µM 89% | [4]; at 3.7 µM 99% | [4]; at 11.0 µM 97% | [4]; at 33.0 µM 94% | [4]; at 100.0 µM 87% | [5]; at 1.2 µM 84% | [5]; at 3.7 µM 85% | [5]; [17] 79% | [5]; at 11.0 µM 94% | [5]; at 33.0 µM 89% | [5]; [18] 89% | [5]; at 50.0 µM 93.2% | [5]; at 100.0 µM 79% | [6]; at 3.7 µM 98% | [6]; at 11.0 µM 97% | [6]; at 33.0 µM 93% | [6]; at 100.0 µM 84% | [7]; [17] 82% | [7]; [18] 95% | [7]; at 50.0 µM 92.9% | [8]; at 3.7 µM 98% | [8]; at 11.0 µM 96% | [8]; at 33.0 µM 92% | [8]; at 100.0 µM 86% | [9]; [18] 93% | [9]; at 50.0 µM 88.1% | [10]; at 3.7 µM 98% | [10]; at 11.0 µM 96% | [10]; at 33.0 µM 93% | [10]; [18] 96% | [10]; at 50.0 µM 94.3% | [10]; at 100.0 µM 86% | [11]; at 3.7 µM 98% | [11]; at 11.0 µM 97% | [11]; at 33.0 µM 94% | [11]; at 100.0 µM 88% | [12]; [17] 93% | [12]; [18] 92% | [12]; at 50.0 µM 93% | [13]; at 3.7 µM 98% | [13]; at 11.0 µM 96% | [13]; at 33.0 µM 92% | [13]; at 100.0 µM 86%
inactive: [2]; at 1.2 µM 12% | [3]; at 1.2 µM 10% | [3]; at 3.7 µM 9% | [3]; at 11.0 µM 3% | [3]; at 33.0 µM 2% | [3]; at 100.0 µM -14% | [4]; at 1.2 µM 18% | [6]; at 1.2 µM 25% | [8]; at 1.2 µM 40% | [9]; [17] 14% | [10]; at 1.2 µM 24% | [10]; [17] 45% | [11]; at 1.2 µM 9% | [13]; at 1.2 µM 66%

CCCCCCCCCCCCCCCCCCN(C)C(COC)COP(=O)([O-])OCC[N+](C)(C)C (stereo not drawn)
inactive: [1]; at 1.2 µM -58% | [1]; at 3.7 µM -67% | [2]; at 1.2 µM -34% | [2]; at 3.7 µM -56% | [3]; at 1.2 µM -33% | [3]; at 3.7 µM 63% | [5]; at 1.2 µM -24% | [5]; at 3.7 µM -11% | [5]; [17] 1% | [14]; at 1.2 µM -48% | [14]; at 3.7 µM -46% | [14]; [17] 12% | [14]; at 50.0 µM 23.9% | [6]; at 1.2 µM -69% | [6]; at 3.7 µM -78% | [7]; [17] 3% | [7]; [18] 2% | [8]; at 1.2 µM -39% | [8]; at 3.7 µM -44% | [9]; [17] 13% | [9]; [18] -70% | [9]; at 50.0 µM 8.85% | [10]; at 1.2 µM -23% | [10]; at 3.7 µM -40% | [10]; [17] 14% | [10]; [18] 10% | [11]; at 1.2 µM -41% | [11]; at 3.7 µM -55% | [15]; at 1.2 µM -34% | [15]; at 3.7 µM -54% | [16]; at 1.2 µM -64% | [16]; at 3.7 µM -64% | [12]; [17] 16% | [12]; at 50.0 µM 50% | [13]; at 1.2 µM -64% | [13]; at 3.7 µM -24%
active: [1]; at 11.0 µM 95% | [1]; at 33.0 µM 97% | [1]; at 100.0 µM 97% | [2]; at 11.0 µM 98% | [2]; at 33.0 µM 99% | [2]; at 100.0 µM 98% | [3]; at 11.0 µM 97% | [3]; at 33.0 µM 98% | [3]; at 100.0 µM 98% | [5]; at 11.0 µM 97% | [5]; at 33.0 µM 98% | [5]; [18] 98% | [5]; at 50.0 µM 73.6% | [5]; at 100.0 µM 98% | [14]; at 11.0 µM 97% | [14]; at 33.0 µM 98% | [14]; [18] 99% | [14]; at 100.0 µM 98% | [6]; at 11.0 µM 96% | [6]; at 33.0 µM 98% | [6]; at 100.0 µM 97% | [7]; at 50.0 µM 85.8% | [8]; at 11.0 µM 97% | [8]; at 33.0 µM 98% | [8]; at 100.0 µM 98% | [10]; at 11.0 µM 98% | [10]; at 33.0 µM 98% | [10]; at 50.0 µM 85.2% | [10]; at 100.0 µM 98% | [11]; at 11.0 µM 97% | [11]; at 33.0 µM 98% | [11]; at 100.0 µM 98% | [15]; at 11.0 µM 97% | [15]; at 33.0 µM 98% | [15]; at 100.0 µM 98% | [16]; at 11.0 µM 97% | [16]; at 33.0 µM 98% | [16]; at 100.0 µM 98% | [12]; [18] 98% | [13]; at 11.0 µM 97% | [13]; at 33.0 µM 98% | [13]; at 100.0 µM 98%

COC(=O)C(=O)CC(=O)c1cccc(OC)c1
inactive: [1]; at 1.2 µM -9% | [1]; at 3.7 µM -10% | [1]; at 11.0 µM -5% | [1]; at 33.0 µM 10% | [1]; at 100.0 µM 17% | [2]; at 1.2 µM 1% | [2]; at 3.7 µM 9% | [2]; at 11.0 µM 24% | [2]; at 33.0 µM 28% | [2]; at 100.0 µM 39% | [3]; at 1.2 µM -10% | [3]; at 3.7 µM -23% | [3]; at 11.0 µM -7% | [3]; at 33.0 µM 32% | [3]; at 100.0 µM 26% | [4]; at 1.2 µM -1% | [4]; at 3.7 µM -4% | [4]; at 11.0 µM 2% | [4]; at 33.0 µM 14% | [4]; at 100.0 µM 40% | [5]; at 1.2 µM -13% | [5]; at 3.7 µM -15% | [5]; [17] -150% | [5]; at 11.0 µM -10% | [5]; at 33.0 µM 32% | [5]; [18] 51% | [5]; at 50.0 µM 19.4% | [5]; at 100.0 µM 44% | [14]; at 1.2 µM 0% | [14]; at 3.7 µM 1% | [14]; [17] -44% | [14]; at 11.0 µM 4% | [14]; at 33.0 µM 10% | [14]; [18] -15% | [14]; at 50.0 µM 18.6% | [14]; at 100.0 µM 16% | [7]; [17] -58% | [7]; [18] 24% | [7]; at 50.0 µM 0.4% | [8]; at 1.2 µM -6% | [8]; at 3.7 µM -3% | [8]; at 11.0 µM -1% | [8]; at 33.0 µM 1% | [8]; at 100.0 µM 10% | [9]; [17] -51% | [9]; [18] -45% | [9]; at 50.0 µM -75.5% | [10]; at 1.2 µM -4% | [10]; at 3.7 µM -4% | [10]; [17] -67% | [10]; at 11.0 µM -5% | [10]; at 33.0 µM 2% | [10]; [18] 12% | [10]; at 50.0 µM -7.55% | [10]; at 100.0 µM 22% | [15]; at 1.2 µM -11% | [15]; at 3.7 µM -5% | [15]; at 11.0 µM -3% | [15]; at 33.0 µM 39% | [15]; at 100.0 µM 64%
